# Among all 5,500 compounds or so, about 2,000 (36%) were called active. Not shown: some 18% with an inconclusive outcome. Some of the results follow. A number with no mark means an inactive call. Rule as the data show it: active = normalized growth mostly below about 0.91 (no sharp cut-off); inconclusive = no clear call, values can overlap the other calls; inactive = mostly above about 0.92.
# Test: chemical genetic growth profiling, strain panel (AID 1159580);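 also: tested at 20 µM; growth read once vehicle control cultures reached saturation at 30 °C; 1 = growth at the plate median or of vehicle wells; lower values mean less growth of the strain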
# Conditions: S. cerevisiae deletion strains, growth OD
smiles,measurement,setting,value
CC1(C)CCC2(C(=O)O)CCC3(C)C(=CCC4C5(C)CCC(O)C(C)(C)C5C(O)CC43C)C2C1 (stereo not given),normalized growth,"locus YAL021C, strain ccr4, hits give low values",1
same,normalized growth,"locus YAL026C, strain drs2, hits give low values",1.04
same,normalized growth,"locus YAL030W, strain snc1, hits give low values",1.03
same,normalized growth,"locus YBL061C, strain skt5, hits give low values",1.03
same,normalized growth,"locus YBR009C, strain hhf1, hits give low values",1.02
same,normalized growth,"locus YBR023C, strain chs3, hits give low values",1.04
same,normalized growth,"locus YBR171W, strain sec66, hits give low values",1.05
same,normalized growth,"locus YBR231C, strain swc5, hits give low values",1.03
same,normalized growth,"locus YBR279W, strain paf1, hits give low values",1.03
same,normalized growth,"locus YCL011C, strain gbp2, hits give low values",1.02
same,normalized growth,"locus YCL016C, strain dcc1, hits give low values",1.01
same,normalized growth,"locus YCL069W, strain vba3, hits give low values",1.03
same,normalized growth,"locus YCR088W, strain abp1, hits give low values",1.04
same,normalized growth,"locus YDL005C, strain med2, hits give low values",0.246 (active)
same,normalized growth,"locus YDL040C, strain nat1, hits give low values",1.04
same,normalized growth,"locus YDR001C, strain nth1, hits give low values",1.03
same,normalized growth,"locus YDR069C, strain doa4, hits give low values",1.11 [resistant] (active)
same,normalized growth,"locus YDR137W, strain rgp1, hits give low values",0.871
same,normalized growth,"locus YDR159W, strain sac3, hits give low values",1.01
same,normalized growth,"locus YDR195W, strain ref2",1.06
same,normalized growth,"locus YDR297W, strain sur2, hits give low values",1.04
same,normalized growth,"locus YDR334W, strain swr1, hits give low values",1.04
same,normalized growth,"locus YDR335W, strain msn5, hits give low values",1.01
same,normalized growth,"locus YDR392W, strain spt3, hits give low values",0.966
same,normalized growth,"locus YEL003W, strain gim4, hits give low values",1.01
same,normalized growth,"locus YEL037C, strain rad23, hits give low values",1.02
same,normalized growth,"locus YER015W, strain faa2, hits give low values",1.03
same,normalized growth,"locus YER016W, strain bim1, hits give low values",1.04
same,normalized growth,"locus YER111C, strain swi4, hits give low values",1.02
same,normalized growth,"locus YER155C, strain BEM2 (second series), hits give low values",1.03
same,normalized growth,"locus YFR010W, strain ubp6, hits give low values",1.06
same,normalized growth,"locus YGL167C, strain pmr1, hits give low values",1.05
same,normalized growth,"locus YGL173C, strain kem1, hits give low values",1.03
same,normalized growth,"locus YGL227W, strain vid30, hits give low values",1.04
same,normalized growth,"locus YGL240W, strain doc1, hits give low values",0.961
same,normalized growth,"locus YGL253W, strain hxk2, hits give low values",1.04
same,normalized growth,"locus YHR013C, strain ard1, hits give low values",1.12
same,normalized growth,"locus YHR027C, strain rpn1, hits give low values",1.04
same,normalized growth,"locus YHR142W, strain chs7, hits give low values",1.02
same,normalized growth,"locus YJL092W, strain hpr5, hits give low values",1.04
same,normalized growth,"locus YJL095W, strain BCK1 (second series), hits give low values",1.05
same,normalized growth,"locus YJL115W, strain asf1, hits give low values",1.03
same,normalized growth,"locus YJL129C, strain trk1, hits give low values",0.972
same,normalized growth,"locus YJL154C, strain vps35, hits give low values",1.02
same,normalized growth,"locus YJL164C, strain tpk1, hits give low values",1.02
same,normalized growth,"locus YJL166W, strain qcr8, hits give low values",1.02
same,normalized growth,"locus YJL187C, strain SWE1, hits give low values",1.03
same,normalized growth,"locus YKL160W, strain elf1, hits give low values",1.03
same,normalized growth,"locus YKR026C, strain gcn3, hits give low values",1.05
same,normalized growth,"locus YKR091W, strain srl3, hits give low values",1.03
same,normalized growth,"locus YLL001W, strain dnm1, hits give low values",1.02
same,normalized growth,"locus YLL026W, hits give low values",1.03
same,normalized growth,"locus YLL041C, strain sdh2, hits give low values",1.05
same,normalized growth,"locus YLR027C, strain aat2, hits give low values",1.04
same,normalized growth,"locus YLR221C, strain rsa3, hits give low values",1.03
same,normalized growth,"locus YLR258W, strain gsy2, hits give low values",1.02
same,normalized growth,"locus YLR262C, strain YPT6 (second series), hits give low values",0.938
same,normalized growth,"locus YLR320W, strain mms22, hits give low values",1.02
same,normalized growth,"locus YLR342W, strain FKS1, hits give low values",1.04
same,normalized growth,"locus YLR357W, strain rsc2, hits give low values",1.01
same,normalized growth,"locus YLR370C, strain arc18, hits give low values",1.04
same,normalized growth,"locus YLR384C, strain iki3, hits give low values",1.04
same,normalized growth,"locus YML120C, strain ndi1, hits give low values",1.02
same,normalized growth,"locus YMR058W, strain fet3, hits give low values",1.01
same,normalized growth,"locus YMR125W, strain sto1, hits give low values",1.03
same,normalized growth,"locus YMR129W, hits give low values",1.03
same,normalized growth,"locus YMR205C, strain PFK2, hits give low values",1.02
same,normalized growth,"locus YMR231W, strain pep5, hits give low values",1.02
same,normalized growth,"locus YNL071W, strain lat1, hits give low values",1.05
same,normalized growth,"locus YNL209W, strain ssb2, hits give low values",1.04
same,normalized growth,"locus YNL248C, strain rpa49, hits give low values",1.01
same,normalized growth,"locus YNL322C, strain KRE1 (second series), hits give low values",1.05
same,normalized growth,"locus YNR049C, strain mso1, hits give low values",1.04
same,normalized growth,"locus YOR001W, strain rrp6, hits give low values",0.964
same,normalized growth,"locus YOR070C, strain gyp1, hits give low values",1.03
same,normalized growth,"locus YOR080W, strain dia2, hits give low values",1.04
same,normalized growth,"locus YOR083W, strain WHI5, hits give low values",1.02
same,normalized growth,"locus YOR106W, strain vam3, hits give low values",0.901
same,normalized growth,"locus YOR265W, strain rbl2, hits give low values",1.02
same,normalized growth,"locus YOR270C, strain vph1, hits give low values",0.911
same,normalized growth,"locus YOR290C, strain snf2, hits give low values",0.991
same,normalized growth,"locus YPL051W, strain arl3, hits give low values",0.992
same,normalized growth,"locus YPL078C, strain atp4, hits give low values",1.01
same,normalized growth,"locus YPL106C, strain sse1, hits give low values",1.03
same,normalized growth,"locus YPL240C, strain hsp82, hits give low values",1.03
